# KB-V1 cytotox: qHTS assay for MDR1-selective chemotherapeutics: Primary screen using the drug-selected MDR subline cells KB-V1; KB-V1 MDR cells viability, CellTiter-Glo, 72 h; Potency, µM (series often up to 46.1 µM), actives largely listed as cytotoxic; hit rate 3.4% among 400,000; AID 1347076, 2019; further: potency means the concentration at half of the fitted maximal effect; nearly all actives have a fitted effect of over 60% in size
#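 Compound-treated KB-V1 multidrug-resistant cells, 72 h, 37 degrees C; viability by CellTiter-Glo. Fitted qHTS curves give the values.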
# HT1080-NT tox: qHTS for induction of synthetic lethality in tumor cells producing 2HG: qHTS for the HT-1080-NT fibrosarcoma cell line; Potency, µM (series often up to 46.1 µM), inactives show top-dose activity, negative = less viability, actives largely listed as cytotoxic; HT-1080-NT fibrosarcoma viability, CellTiter-Glo ATP luminescence, 48 h; hit rate 1.6% among 360,000; AID 686970, 2013;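 further: NT is the 2HG producing partner of a matched IDH1 knockdown line; potency means the concentration at half of the fitted maximal effect; 0% = DMSO-treated cells and -100% = media-only wells without cells; nearly all actives have a fitted effect of over 55% in size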
#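 A 48-hour cytotoxicity screen used HT-1080-NT cells plated 2 hours before compound delivery. ATP-based CellTiter-Glo luminescence measured viability, normalized to DMSO and no-cell controls.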
# HT1080 IDH1KD tx: qHTS for induction of synthetic lethality in tumor cells producing 2HG: qHTS for the HT-1080-IDH1KD cell line; hit rate 2% among 360,000; AID 686971, 2013; Potency, µM (doses to about 46.1 µM), for inactives: top-dose activity, negative = toxicity, most hits filed as cytotoxic; HT-1080 IDH1 knockdown viability, ATP luminescence, 48 h;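 further: potency means the concentration at half of the fitted maximal effect; 0% = DMSO wells and -100% = cell-free medium wells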
#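 Using the IDH1-knockdown HT-1080 line run in the same batch and compound series as the NT line, viability after 48 h at 37 °C was determined by CellTiter-Glo luminescence and expressed as % activity.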
# KB-3-1 cytotox: qHTS assay for MDR1-selective chemotherapeutics: Primary screen using the parental adenocarcinoma cell KB-3-1; Potency, µM (highest dose often 46.1 µM), hits mostly cytotoxic; hit rate 1.4% among 400,000; AID 1347075, 2019; KB-3-1 viability, CellTiter-Glo ATP luminescence, 72 h; further: potency means the concentration at half of the fitted maximal effect; nearly all actives have a fitted effect of over 60% in size
#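 Cytotoxicity measured as CellTiter-Glo luminescence after 72 h at 37 C. Compound titrations were pinned onto drug-naive KB-3-1 parental adenocarcinoma cells grown in DMEM with 10% FBS, and normalized data fitted to concentration-response curves.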
# IL1B secr inh: qHTS for Inhibitors of Inflammasome Signaling: IL-1-beta AlphaLISA Primary Screen. hit rate 4.7% among 360,000. THP-1 LPS/ATP IL-1B secretion, AlphaLISA, 16 h; hits give low values. activity change, % at 57.5 µM; in the data active means activity change below about -50%; inconclusive means mostly about -30% to -49%
#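 THP-1 cells pretreated 1 hr with compounds (up to 57.5 uM final), then stimulated with LPS (250 ng/mL final) plus ATP (1.25 mM final); secreted IL-1B measured by AlphaLISA after 16 hr, decreased signal indicating inhibition.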
# * = called active by the depositor; i = inactive; ? = inconclusive; . = no result given; ! = repeats disagree; [ ] = dose if it differs, or a comment. Most compounds without a hit are left out; they make up all but 8.8% or so of the library. Unless noted, the call rests on the fitted dose curve; in most records, active means well fitted curve in the direction sought with a large enough effect; inconclusive means small, poorly fitted or top-dose-only effect, or another doubt; inactive means no such curve, though single readings can be large; an effect the other way counts as inactive or inconclusive. Unless noted, on the % scale 0 is the no-effect control and ±100 the full control effect.
SMILES,KB-V1 cytotox,HT1080-NT tox,HT1080 IDH1KD tx,KB-3-1 cytotox,IL1B secr inh
O=c1[nH]c(SCc2ccc(F)cc2Cl)nc2ccccc12,i,1%,-2%,i,10
O=C(NCCc1ccccc1)[C@@H]1CC=C[C@@H]2CCN(C3CCCCC3)C(=O)[C@@H]21,?,9%,14%,i,-24
CCSc1ncc(Cl)c(C(=O)Nc2ccc(S(=O)(=O)N(C)c3ccccc3)cc2)n1,i,.,.,i,.
c1ccc(-c2nnc(N3CCN(c4ccccn4)CC3)c3ccccc23)cc1,?,6%,-6%,?,-73*
CN(Cc1cccc(Cl)c1Cl)C(=O)c1cc(S(=O)(=O)N2CCOCC2)ccc1F,i,-12%,-2%,i,?
COc1ccc(NC(=O)c2sccc2SCc2cccc(C(F)(F)F)c2)cc1,16µM*,?,8.9µM*,i,-20
CCN(CC)S(=O)(=O)c1cc(C(=O)Nc2cc(C)on2)c(Cl)cc1Cl,i,-26%,?,i,-94*
O=C(CCC(=O)N1CCN(Cc2ccc(F)cc2)CC1)Nc1nnc(C(F)(F)F)s1,i,-5%,-5%,i,49
COc1cccc2cc(C(=O)N3CC(C)OC(C)C3)c(=O)oc12 (stereo not given),i,-3%,8%,i,-13
CC1=C(C(=O)Nc2cccnc2)C(c2ccccc2)n2nc(SCc3ccccc3)nc2N1 (stereo not given),i,.,.,i,.
O=C(Nc1ccc(NC(=O)c2cccs2)c(Cl)c1)c1cccs1,i,-14%,-3%,i,.
CCC1CO/C(=C(\C(Cl)=C(Cl)Cl)[N+](=O)[O-])N1 (stereo not given),i,-2%,0%,i,-61*
CCOc1cc(C=O)cc(N=Nc2cccc([N+](=O)[O-])c2)c1O,i,1%,4%,i,8
CCC(C)Sc1ccc(-c2nc3ccc(C)cn3c2NCc2ccccc2)cc1OC (stereo not given),?,?,?,i,-100*
Cc1[nH]nc(N=CC2=C(O)CC(c3ccco3)CC2=O)c1-c1ccccc1 (stereo not given),16µM*!,?,10%,i,-19
Cc1cccc(Nc2nc(-c3ccccn3)cs2)n1,0.52µM*,0.32µM*,0.35µM*,9.2µM*,41
O=C(O)CNc1nc(-c2ccccc2)nc2ccccc12,i,2%,-3%,i,20
N#Cc1ccc(C(=O)N2CCCC(c3cc(C(=O)NCc4cccnc4)no3)C2)cc1 (stereo not given),i,?,3%,i,18
O=C(Nc1cccc(S(=O)(=O)N2CCCCCC2)c1)C1CC(=O)N(c2ccc3c(c2)OCCO3)C1 (stereo not given),i,5%,-1%,i,4
COCCNC(=S)N/N=C(\C)c1ccc(Cl)s1,i,?,0%,i,-96*
Cc1onc(-c2ccccc2Cl)c1C(=O)Oc1ccc(Br)cc1,i,.,.,i,.
CC1=CC(C)(C)N(S(=O)(=O)c2ccc(F)cc2)c2ccc(C)cc21,7.3µM*,7.1µM*,?,23µM*,37
COc1cccc(CC(=O)N2CCC(n3nccc3NC(=O)C3CCOC3)CC2)c1 (stereo not given),i,3%,2%,i,i
O=C(NC(=S)N1CCOCC1)c1cn(-c2ccccc2)nc1-c1ccc(F)cc1,21µM*,-12%,-8%,i,-25
Cc1cc2c(N=O)c(NO)ccc2[nH]1,4.1µM*,-19%,?,?,-2
SMILES,KB-V1 cytotox,HT1080-NT tox,HT1080 IDH1KD tx,KB-3-1 cytotox,IL1B secr inh
CCOC(=O)n1c(=O)oc2cc(S(=O)(=O)N3CCCCC3)ccc21,23µM*,4%,-8%,i,10
CCc1ccccc1NC(=O)c1ccc(=O)n(Cc2ccc(F)cc2)c1,i,.,.,i,.
O=C(CCl)Nc1c(C(=O)Nc2ccc3c(c2)OCCO3)oc2ccccc12,?,?,?,?,-99*
CCCC(=O)NC(c1cccs1)c1cc(Cl)c2cccnc2c1O (stereo not given),i,-28%,?,?,89
CCOC(=O)Cc1csc2nc(-c3ccccc3)nn12,i,1%,5%,i,24
Nc1cccc2c1C(=O)N(C(=O)/C=C/c1ccc(F)cc1)C2=O,?,?,18µM*,i,-78*
Cc1oc2ccc(O)c(CN3CCN(C)CC3)c2c1C(=O)Nc1ccccc1,i,.,.,i,.
O=C(Nc1ccc2nc(-c3ccccc3)[nH]c2c1)c1cccs1,i,?,16%[9.24 µM],i,-65*
O=C1[C@@H]2Cc3c([nH]c4ccccc34)C(c3ccc([N+](=O)[O-])cc3)N2C(=O)CN1C1CC1 (stereo not given in full),?,?,-24%,?,-21
COC(=O)C1=C(C)N(c2ccc(Cl)c(Cl)c2)C(=O)C1,i,15µM*,?,?,-19
CCOc1ccc(OCc2cccc(C(=O)Nc3ccc(CN4CCCCC4)cc3)c2)cc1,?,15µM*,?,?,-100*
Cc1ccc(C)c(OCC(O)CN2CCN(CCN3C(=O)c4cccc5cccc(c45)C3=O)CC2)c1 (stereo not given),?,16µM*,?,16µM*,-102*
CCN(c1ccccc1)S(=O)(=O)c1ccc(NC(=O)c2nc(S(C)(=O)=O)ncc2Cl)cc1,?,18µM*,16µM*,5.2µM*,-97*
CCN(CC)CCCOc1cc2nc(N3CCCN(C)CC3)nc(NC3CCN(C)CC3)c2cc1OC,i,.,.,?,.
Cc1ccc(NC(=O)CCc2nnc3ccc(N4CCC5(CC4)OCCO5)nn23)cc1F,i,10%,-3%,i,12
CCC(C)NC(=O)CCC(=O)Nc1ccc2nc(N3CC(C)CC(C)C3)cc(C)c2c1 (stereo not given),i,0%,-8%,i,-59*
CCn1c(/C=C/c2ccccc2)nc2ccccc21,?,?,?,i,-8
Cc1ccc(NC(=S)Nc2ccc(Cl)c(Cl)c2)c(OC(F)F)c1,18µM*,-2%,5%,?,?
Cc1ccc(S(=O)(=O)N(c2cccc(C(F)(F)F)c2)C2C=CS(=O)(=O)C2)cc1 (stereo not given),i,1%,-29%,i,-91*
COc1ccc(Cl)cc1NC(=O)CN1CCc2ccccc21,?,-11%,-10%,i,0
COc1ccc(C(=O)NC2CCCc3ccccc32)cc1OC1CCN(C(C)=O)CC1 (stereo not given),i,-10%,-11%,i,0
COc1ccc(C(=O)Nc2nc(CC(=O)NCCc3ccccc3)cs2)cc1,?,1%,0%,i,-52*
Cc1cc(C(=O)NNc2ccc(F)cc2)no1,i,?,5.2µM*,?,5
COc1ccccc1C(=O)Nc1nnc(-c2ccc3c(c2)CCCC3)o1,?,-17%,-16%,i,-63*
